Structures are written as SMILES. Results filed as inconclusive are left out. The source made the active and inactive calls. Calls follow the shape of the full dose curve.
Potency is read from the fitted curve at half-maximal effect.

The nature of the experiment: VSVG counterscreen qHTS to identify inhibitors of SARS-CoV-2 cell entry (AID 1645847). Also: nearly all actives have a fitted effect of over 65% in size. Particulars: VSV-G pseudotyped particle entry, luciferase; series mostly up to 57.2 µM. The source says: Assay Provider: Wei Zheng, Ph.D.
National Center for Advancing Translational Sciences, National Institute of Health, Rockville, MD.
SARS-CoV-2 spike protein, within the viral envelope, mediates viral attachment and infection of host cells. The SARS-CoV-2 spike protein specifically binds to the host receptor ACE2 (Angiotensin-converting enzyme 2). This interaction promotes endocytosis of the viral particle, additional events lead to viral-host cell membrane fusion and release of the viral contents, allowing viral replication.
While SARS-CoV-2 requires BSL-3 facilities for live virus work, pseudotyped partices (PP) that incorporate SARS-CoV-2 spike proteins without replication elements could facilitate studies on viral entry mechanisms in a BSL-2 setting. This PP cell entry assay could also enable screening of small molecule compound libraries in BSL-2 setting to identify inhibitors of SARS-CoV-2 cell entry.
SEQUENCE No. (e.g., 1, 2, 3, etc.); […] (e.g., Cells, Incubation, Reagent, etc.); VALUE and DESCRIPTION.
1. Cells. Seed 1500 HEK293-ACE2 cells (Expi293F with stable expression of human ACE2) in 2 microL/well media (DMEM, 10% FBS, 1x L-glutamine, 1x Pen/Strep, 1 ug/ml puromycin) in white 1536-well assay plates (Greiner #782073).
2. Incubation. Incubate at 37 degrees C with 5% CO2 overnight (~16 h).
3. Compound. Dispense 23 nL/well compounds in DMSO via pin transfer.
4. Incubation. Incubate for 1 h at 37C 5% CO2.
5. Reagent. Dispense 2 microL/well of vesicular stomatitis virus G glycoprotein (VSV-G) pseudotyped particles (PP). [a] PPs are produced with murine leukemia virus pseudo-typing.
6. Centrifugation. […]
7. Incubation. Incubate at for 48 h at 37C 5% CO2
8. Centrifugation. Remove supernatant with gentle centrifugation using a Blue Washer (BlueCat Bio).
9. Reagent. Dispense 4 microL/well of Bright-Glo Luciferase detection reagent (Promega #E2620).
10. Incubation. Incubate for 5 min at room temperature.
11. Detection. Read luminescence signal (ViewLux plate reader, PerkinElmer). Data was normalized with wells containing VSV-G PP as 100%, and wells containing bald PP (no fusion protein) as 0%.
On the technique in general: Counterscreens check selectivity or assay interference.
In the case of `COc1cc(Nc2ncc3c(n2)-c2ccc(Cl)cc2C(c2c(F)cccc2OC)=NC3)ccc1C(=O)O`, the Potency is 0.108 µM (active).
For `COc1ccc(C(=O)c2c(C)n(CCN3CCOCC3)c3cc(I)ccc23)cc1` the value was 30.4 µM (active); for `Cc1ccc(C(N)=O)cc1Nc1nccc(-c2cn(C(C)C)c3cnccc23)n1`, 2.15 µM (active); for `COc1ccc(-c2c(-c3ccc(O)cc3O)n[nH]c2C)cc1`, 12.4 µM (active).
The same measure for `O=C(Nc1ccncc1)C(=O)c1cn(Cc2ccc(Cl)cc2)c2ccccc12`: 0.961 µM (active); for `COc1c(Cl)cc2c([nH]c3cnccc32)c1NC(=O)c1cccnc1C`: “inactive”; for `CC(=O)Nc1ccc([C@H](C)C(=O)Nc2ncc(C(C)C)s2)cc1`: 13.6 µM (active).
As for `CCCS(=O)(=O)Nc1ccc(F)c(C(=O)c2c[nH]c3ncc(-c4ccc(Cl)cc4)cc23)c1F`, the Potency is 21.5 µM (active).
Regarding `CNC(=O)c1cc(Oc2ccc(NC(=O)Nc3ccc(Cl)c(C(F)(F)F)c3)c(F)c2)ccn1`, the Potency was 10.8 µM (active).
On to `CN1CC[C@@H](c2c(O)cc(O)c3c(=O)cc(-c4ccccc4Cl)oc23)[C@@H](O)C1`, for which the Potency is 1.36 µM (active).
The same measure for `CC(C)(C)c1cnc(CSc2cnc(NC(=O)C3CCNCC3)s2)o1`: 1.92 µM (active).
With `N#CCNC(=O)c1ccc(-c2ccnc(Nc3ccc(N4CCOCC4)cc3)n2)cc1`, the Potency is 6.81 µM (active).
Regarding `CS(=O)(=O)c1cccc(CNc2nc(Nc3ccc4c(c3)CCC(=O)N4)ncc2C(F)(F)F)c1`, the Potency is 4.29 µM (active).
With `O=C(O)c1ccc2c(c1)nc(Nc1cccc(Cl)c1)c1ccncc12`, the Potency was 2.15 µM (active).
The same measure for `CC(=O)c1c(C)c2cnc(Nc3ccc(N4CCNCC4)cn3)nc2n(C2CCCC2)c1=O`: 6.81 µM (active); for `CCc1c(C(=O)C(N)=O)c2c(OCC(=O)O)cccc2n1Cc1ccccc1`: “inactive”; for `COc1cc2nccc(Oc3ccc(NC(=O)C4(C(=O)Nc5ccc(F)cc5)CC4)cc3)c2cc1OC`: 8.57 µM (active).
The same measure for `COc1cc([C@@H]2c3cc4c(cc3[C@@H](O)C3COC(=O)C32)OCO4)cc(OC)c1O` (stereo partly specified): 0.541 µM (active); for `CCCCOCCOc1nc(-c2ccc(C(=O)O)c(F)c2)sc1C`: “inactive”; for `O=C(c1cc(Cc2n[nH]c(=O)c3ccccc23)ccc1F)N1CCN(C(=O)C2CC2)CC1`: 21.5 µM (active).
For `CN(c1ncccc1CNc1nc(Nc2ccc3c(c2)CC(=O)N3)ncc1C(F)(F)F)S(C)(=O)=O`, the Potency was 2.15 µM (active).
The same measure for `Cc1n[nH]c(C)c1Cc1sc2c(c1C(=O)N1C[C@H](O)CO1)c(=O)n(C)c(=O)n2CC(C)C`: 1.24 µM (active).
In the case of `Cc1cc(Nc2nc(N[C@@H](C)c3ncc(F)cn3)ncc2Cl)n[nH]1`, the Potency is 6.81 µM (active).
For the compound `CC(C)[C@H](C(=O)Nc1ccc(C(=O)NO)cc1)c1ccccc1`, the Potency is 30.4 µM (active).
The same measure for `O=c1[nH]c(-c2ccc(C(F)(F)F)cc2)nc2c1CSCC2`: 1.92 µM (active); for `Cc1cc(Nc2cc(N3CCN(C)CC3)nc(Sc3ccc(NC(=O)C4CC4)cc3)n2)n[nH]1`: 0.215 µM (active).

(Values after PubChem BioAssay (NCATS).)
